D2 ag-1: agonists of human D2 dopamine receptor | HEK293 T-REx D2 cells, calcium flux agonist mode | activation, % at 2 µM | hit rate 0.53% among 340,000 | AID 485358;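 active = activation over 3 SD above normal in the single-dose calcium agonist read, cut at about 30% in these data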
Target sequence (P14416 whole entry, looked up): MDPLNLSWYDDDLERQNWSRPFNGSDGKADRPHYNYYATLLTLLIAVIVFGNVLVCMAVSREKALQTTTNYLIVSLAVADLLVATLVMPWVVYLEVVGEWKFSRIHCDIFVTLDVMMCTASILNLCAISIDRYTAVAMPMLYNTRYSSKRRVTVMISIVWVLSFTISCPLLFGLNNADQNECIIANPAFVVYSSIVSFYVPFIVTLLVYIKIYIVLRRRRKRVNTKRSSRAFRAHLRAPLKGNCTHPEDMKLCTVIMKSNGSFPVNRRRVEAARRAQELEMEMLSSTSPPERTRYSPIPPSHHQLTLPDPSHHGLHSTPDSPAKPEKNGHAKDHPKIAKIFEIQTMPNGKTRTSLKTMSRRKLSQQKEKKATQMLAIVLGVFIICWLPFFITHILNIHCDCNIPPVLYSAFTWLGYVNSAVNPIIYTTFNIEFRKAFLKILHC
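Agonism scored from kinetic calcium signal (1 read/sec, 180 s) following compound pin transfer, after a 10 s baseline. Cells: HEK293 Trex line expressing inducible D2 receptor coupled to calcium, dye-loaded after overnight culture at 30 C.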
D2 ag-2: activates the human D2 dopamine receptor | DiscoveRx PathHunter D2 beta-arrestin, luminescence, 90 min; 100% = 57 uM dopamine signal | P14416 | activation, % (concentration not given with the values) | AID 624465 | hit rate 0.084% among 360,000; in the data active = activation above about 40%; inconclusive = between about 15% and that limit
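DiscoveRx PathHunter D2 beta-arrestin cells (2,100/well) attached overnight, then compound-stimulated 90 min at 37 C in HBSS/10 mM HEPES/0.1% Tween-20 buffer; beta-galactosidase complementation read by luminescence after 1 h at ambient temperature. Dopamine 57 uM final (EC100) as control.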
D2 antagonist: antagonizes the human D2 dopamine receptor | AID 485344 | hit rate 2% among 340,000 | P14416 | inhibition, % at 10 µM | HEK293 TREx D2 cells, calcium flux, dopamine EC80; in the data active = inhibition above about 30%; inactive = below that, where a call was filed
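Cells plated overnight at 30 C with tetracycline; no-wash calcium dye, 30–90 min RT; 10 s baseline; compound pinned; 180 s read; EC80 dopamine added; another 180 s read.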
D2 PAM-1: human D2 receptor positive allosteric modulation | P14416 | DiscoveRx D2 beta-arrestin cells, luminescence, 90 min; 100% = 57 uM dopamine signal | potentiation, % (no concentration beside the values) | hit rate 0.23% among 360,000 | AID 624464; in the data active = potentiation above about 50%; inconclusive = mostly about 30% to 49%
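D2 cells co-treated with compound plus 50 nM dopamine (EC20) for 90 min at 37 deg C to detect potentiation. Beta-arrestin recruitment was read as enzyme-fragment luminescence after 1 h at ambient temperature. Full response was set by 57 uM dopamine.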
D2 PAM-2: D2 dopamine receptor (human) potentiation. hit rate 0.34% among 340,000. potentiation, % at 10 µM. P14416. HEK293 T-REx D2, calcium flux, EC20 dopamine potentiation;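 active = potentiation over 3 SD above the plate norm, cut at about 30% in these data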
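Cells plated with tetracycline inducer and held overnight at 30 C; calcium dye loaded 30–90 min at room temperature; baseline taken, compound added and read 180 s; EC20 dopamine then added and read 180 s.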
A number is an active result; 0 = inactive; ? = inconclusive; - = no result shown. The list is not random: actives were taken first. Their share in the collection is about 2.4%.

SMILES | D2 ag-1 | D2 ag-2 | D2 antagonist | D2 PAM-1 | D2 PAM-2
COc1cc(C(C)=O)ccc1OCC(O)CN1CCN(c2ccccn2)CC1 (configuration not stated) | 77.5 | 60.2 | 93.3 | 0 | 0
Cc1cccc(NC(=S)NCC(c2ccccc2)N(C)C)c1 (configuration not stated) | 0 | 0 | 38 | 0 | -
Cc1ccc(C)n1-c1ccc(C(=O)NC2CCN(Cc3ccccc3)CC2)cc1 | 0 | 0 | 84.8 | 0 | 0
O=C(/C=C/c1ccc(N2CCC(c3ccccc3)=N2)cc1)c1ccccc1 | 36.6 | 0 | 32.7 | 0 | 0
Cc1ccc(NS(=O)(=O)c2ccc3[nH]c4c(c3c2)CCCCCC4)cc1 | 0 | - | - | - | 0
COc1ccccc1NC(=O)C(C)OC(=O)C1CC(=O)N(c2ccc3c(c2)OCCO3)C1 (configuration not stated) | 0 | 0 | 0 | 63 | 0
CCOC(=O)CC(NCc1ccc(OC)c(OCC)c1)c1ccc(C)cc1 (configuration not stated) | 0 | 0 | 60.6 | 0 | 0
O=C(CCN1CCN(CCO)CC1)Nc1ccccc1 | 0 | 0 | 0 | 0 | 0
CN1Cc2ccccc2N(CC(=O)NCc2ccccc2)C1=O | - | 0 | - | 0 | 0
COc1ccc(NC(=O)Cn2nc(C)c3c(C)n(-c4ccccc4)nc3c2=O)cc1OC | 0 | - | - | - | 0
CCCCc1nc(N2CCN(C(=O)c3ccco3)CC2)c(C#N)c2c1CCCC2 | 0 | 0 | 31 | 0 | 0
CC1(C)CC(=O)c2cc(OCC(=O)NCCCN3CCN(c4ccccc4F)CC3)ccc2O1 | 78 | ? | 82 | 0 | 0
N/C(=N\OC(=O)c1cccc(Br)c1)c1ccc([N+](=O)[O-])cc1 | 0 | 51 | 0 | 0 | 0
CCOc1ccc(CN(C)CC(=O)Nc2ccc3c(c2)CCC3)cc1OC | 0 | 0 | 30 | 0 | 0
COc1ccc(OC)c(S(=O)(=O)Nc2cccc3c(O)cccc23)c1 | - | 0 | - | 0 | -
Cc1cc(F)c(F)c(C(=O)N2CCC(C)CC2)c1Cl | 0 | 0 | 32 | 0 | 0
Cc1ccc(S(=O)(=O)NCCc2nnc3ccc(SCc4cccc(F)c4)nn23)cc1 | 0 | - | - | - | 0
Cc1cc(OCC(=O)Nc2ccc(Br)cc2)cc2c1C(=O)CC(C)(C)O2 | 0 | 0 | 41.2 | 0 | 0
CCOC(=O)C1CCCN(CCC(=O)Nc2c(C(=O)OC)[nH]c3cc(OC)ccc23)C1 (configuration not stated) | 0 | 0 | 0 | 0 | 0
CC(=O)Nc1c(C)nn(-c2ccccc2)c1N1CCC(C(=O)Nc2cccc(C(F)(F)F)c2)CC1 | 0 | - | - | - | 0
CN(C1CCCCC1)S(=O)(=O)c1ccc(F)c(C(=O)Nc2ccc(C(F)(F)F)cc2)c1 | - | - | - | - | 0
OC(CNCc1ccccc1)Cn1ccc2ccccc21 (configuration not stated) | 0 | 0 | 0 | 0 | 0
Cc1c(C(=O)NCc2ccc(N(C)C)cc2)oc2c1-c1nn(Cc3cccc(Cl)c3)cc1CC2 | 0 | - | - | - | 0
Cc1nnc(NCc2ccccc2)c2c1nnn2Cc1ccccc1Cl | 0 | - | - | - | -
Cc1ccc(CNc2ccc(-c3nc(C(C)C)no3)cc2[N+](=O)[O-])cc1 | 0 | - | - | - | 0
SMILES | D2 ag-1 | D2 ag-2 | D2 antagonist | D2 PAM-1 | D2 PAM-2
O=[N+]([O-])c1ccc(NN=Cc2ccccc2O)nc1 | - | 0 | - | 0 | -
NNC(=O)CN1C(c2ccccc2)=Nc2ccc(Br)cc2C1c1ccccc1 (configuration not stated) | 0 | 0 | 81 | 0 | 0
CCCCOC(=O)c1ccc(NC(=O)CC2NCCNC2=O)cc1 (configuration not stated) | 0 | - | - | - | 0
O=C(CN1CCN(C(=O)c2ccco2)CC1)NCc1ccc(Cl)cc1 | 0 | 0 | 32 | 0 | 0
COc1ccc2nc(SCC(=O)N3CCNC3=O)[nH]c2c1 | 0 | 0 | 43.9 | 0 | 0
CSc1ccc(C2c3[nH]c4ccccc4c3CCN2C(=O)CCC2CCCC2)cc1 (configuration not stated) | 0 | - | - | - | 0
CCN(C(=O)c1c(C)oc2ncnc(N3CCCCC3)c12)c1cc(C)ccc1C | 0 | - | - | - | 0
O=C(c1ccc(S(=O)(=O)Nc2ccccc2Cl)cc1)N1CCCC1 | - | 0 | - | 0 | -
COc1ccc(CCN(C)Cc2nc(Cc3ccc(OC)c(OC)c3)no2)cc1OC | 0 | 0 | 37 | 0 | 0
O=C(NCCSc1c(-c2ccc(Br)cc2)[nH]c2ccccc12)c1ccc(S(=O)(=O)N2CCOCC2)cc1 | 0 | - | - | - | 0
S=c1nc(-c2ccccc2)n(CCCn2ccnc2)c2c1CCCC2 | 0 | 0 | 39.1 | 0 | 0
COc1ccccc1N1CCN(C2CCCN(C(=O)c3ccoc3C)C2)CC1 (configuration not stated) | 0 | 0 | 31 | 0 | 0
O=C(COC(=O)c1cccnc1Cl)c1cccc(Cl)c1 | 0 | 0 | 69 | 0 | 0
COc1ccc(C(=O)Nc2cc3c(oc2=O)CCCC3=O)cc1 | 0 | 0 | 0 | 0 | 44.2
Cc1cc(C(F)F)n2nc(C(=O)Nc3c(C)cccc3C)nc2n1 | 0 | - | - | - | 0
COc1ccc(OC)c(NC(=O)c2ccc(CN3CCc4ccccc4C3)cc2)c1 | 0 | 0 | 40.9 | 0 | 0
COc1ccccc1CN1CCc2c([nH]c3ccccc23)C1 | 0 | 0 | 53 | 0 | 0
CN(C)c1ccc(/C=C/c2ccc3ccccc3n2)cc1 | 0 | 0 | 0 | 0 | 0
COc1ccc(N2CCN(C(=O)C34CCC(C)(C(=O)C3)C4(C)C)CC2)cc1 (configuration not stated) | 0 | 0 | 37 | 0 | 0
COC(=O)C1=C(O)/C(=C\c2cc(C)n(-c3ccccc3C)c2C)N=C1C | 0 | 0 | 32 | 0 | 0
O=C(CNS(=O)(=O)c1ccccc1)OCC(=O)c1ccc(F)cc1 | 0 | 0 | 0 | 0 | 36
Cc1cccc(N2CCN(CC3CCCCC3)CC2)c1C | 0 | 0 | 73 | 0 | 0
CN1CC[n+]2c(CN3C(=O)c4ccccc4C3=O)csc21 | 0 | 0 | 45 | 0 | 0
CC(C)c1ccc(NC(=O)CSc2n[nH]c(=O)n2-c2cccnc2)cc1 | 0 | 0 | 30.6 | 0 | 0
Cc1onc(C(=O)Nc2cccnc2Cl)c1[N+](=O)[O-] | 0 | 0 | 0 | 0 | 0
SMILES | D2 ag-1 | D2 ag-2 | D2 antagonist | D2 PAM-1 | D2 PAM-2
O=[N+]([O-])c1ccc2ncnc(N3CCN(Cc4ccc5c(c4)OCO5)CC3)c2c1 | 77 | ? | 101 | 0 | 0
CC1CCC(=O)N(CCSc2ccccc2)CC1 (configuration not stated) | 0 | 0 | 33 | 0 | 0
O=C(NCC1c2ccccc2CCN1C(=O)CN1C(=O)c2ccccc2C1=O)C1CCCCC1 (configuration not stated) | 0 | 0 | 30 | 0 | 0
O=C(Nc1cc(NC(=O)c2ccccc2Cl)ccc1Cl)c1ccccc1 | 0 | - | - | - | 0
CCn1c(CNc2ccc(Cl)cc2)nnc1SCCN1CCCCC1 | 0 | 0 | 50.0 | 0 | 0
CCc1ccccc1NC(=O)NC(CC)Cn1nnc2ccccc2c1=O (configuration not stated) | 0 | - | - | - | 0
CN(CC(=O)Nc1cccc(F)c1)CC(=O)Nc1cccc(S(=O)(=O)N2CCCCCC2)c1 | 0 | 0 | 0 | 0 | 0
CC(C)(C)OC(=O)NC1CC2CCCC(C1)N2Cc1ccccc1 (configuration not stated) | 0 | 0 | 59.9 | 0 | 0
CN1\C(=C/C=C/C=C/C=[N+](C)C)C(C)(C)c2ccccc21 | 46.7 | 0 | 63.0 | 0 | 0
